Measurements: PubChem BioAssay
Values joined by “and” are separate entries in the source; they are usually repeats but may differ in a detail not shown here. Identical values can stand only once.

The compounds below were run on XIP peptide (Xip251-270) (assay: compounds binding XIP fragment 251-270 – biochemical, small-molecule microarray, fluorescence 635/667 nm, 0.5 µg/mL protein, primary screen (AID 1183)). Conditions: fluorescence 635 nm, higher = more signal.

Row | Structure (SMILES) | composite z-score
1 | c1ccc(-c2cc3c(nc2-c2ccccc2)CCNC3)cc1 | 0.0762
2 | COC(=O)[C@@]1(Cc2ccccc2)[C@H]2c3cc(C(=O)N(C)C)n(C)c3C[C@H]2CN1C(=O)c1ccccc1 | -0.0822
3 | O=P(c1ccccc1)(c1ccccc1)N1CC2(CC2)CC(O)(c2ccccc2)C1 (stereo unspecified) | 0.725
4 | COC(=O)[C@@]1(Cc2ccccc2)[C@H]2c3cc(C(=O)N(C)C)[nH]c3C[C@H]2CN1C(=O)c1ccccc1 | -0.456
5 | COC(=O)C1(C)C=C2C(=C(C)C(=O)C2C)CN1 (stereo unspecified) | -0.628
6 | C[C@@H]1Cc2c(cnc3c2CN(C)CC3)CO1 | 0.188
7 | COC(=O)[C@H]1[C@H](c2ccccc2)C(=O)[C@]2(O)c3ccccc3O[C@@]12c1ccccc1 | 0.364
8 | CCCc1cc2c(n1CCO)C(C)C1CN(C(=O)c3ccccc3)C(C)(C(=O)OC)C21 (stereo unspecified) | 0.719
9 | C[C@H]1O[C@H]2C3=C(C(=O)[C@@H]4O[C@@H]4[C@@H]3O)[C@@H]1[C@@H]1[C@@H](C)OC=C3[C@@H](O)[C@H]4O[C@H]4C(=O)[C@]312 | 0.938
10 | CC1N(P(=O)(c2ccccc2)c2ccccc2)CC(O)(c2ccccc2)CC12CC2 (stereo unspecified) | 0.547 and 0.382
11 | CCCc1cc2c(n1Cc1cccc(Cl)c1)C(C)C1CN(C(=O)c3ccccc3)C(C)(C(=O)OC)C21 (stereo unspecified) | -0.589
